Laboratory results as given in PubChem BioAssay.
For some assays here: Measured potencies and affinities stand elsewhere. Active and inactive are the calls of the source. Unless noted, the rule behind the calls is not given here.

Legend:
[1] = antimalarial activity against Dd2 strain (AID 2302;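 active = growth inhibition above 50% at the single 2 µM test dose, taken to imply half-maximal potency below 2 µM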;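 note: 0% = DMSO untreated growth and 100% = chloroquine plus artemisinin killed control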); conditions: P. falciparum Dd2 in RBCs, LDH growth readout, 72 h; at 2 µM; stronger effect = higher value
[2] = human hepatoma cell viability loss – ATP luminescence, cytotoxicity control for P. falciparum antimalarial project, primary screen (AID 2303;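 active = inhibition above 50%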;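 note: 0% = DMSO wells and 100% = digitonin-killed cells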); conditions: HepG2 viability, 24-48 h, at 10 µM, stronger effect = higher value
[3] = target: L-lactate dehydrogenase (Plasmodium falciparum (isolate CDC / Honduras)) (UniProt Q27743); experiment: PfLDH activity inhibition – cell lysate, 3D7 strain, counter-screen for P. falciparum growth inhibition project (AID 2304);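 note: 0% = vehicle and 100% = reference inhibitor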; conditions: P. falciparum 3D7 crude extract, LDH APAD/NBT absorbance; at 2 µM; stronger effect = higher value
[4] = inhibition of 3D7 malaria parasite growth – strain 3D7 (AID 2306);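 note: 0% = DMSO wells and 100% = chloroquine plus artemisinin control wells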; conditions: P. falciparum 3D7 erythrocytic growth, LDH absorbance, 72 h; at 2 µM; stronger effect = higher value
[5] = target: Calcium-dependent protein kinase 1 (Plasmodium falciparum (isolate 3D7)) (UniProt P62344); experiment: PfCDPK1 kinase inhibitors, biochemical, TCAMS library (AID 1159585; cut-off not given, nearly all actives have IC50 up to about 0.98 µM;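 note: inhibitors leave more ATP so luminescence rises with inhibition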); conditions: recombinant PfCDPK1, Kinase-Glo ATP depletion luminescence
[6] = target: Plasmodium falciparum protein kinase 6 (PK6, PF3D7_1337100) (UniProt Q8IDW1); experiment: PfPK6 kinase inhibitors, biochemical, TCAMS library (AID 1159586); conditions: recombinant PfPK6, Kinase-Glo ATP depletion luminescence
[7] = target: Protein kinase 7 (PK7), Plasmodium falciparum 3D7 (PF3D7_0213400) (UniProt Q7YTF7); experiment: inhibition of Plasmodium PK7 catalytic activity – biochemical, TCAMS antimalarial set, Kinase-Glo luminescence (AID 1159587); conditions: recombinant PfPK7, Kinase-Glo ATP depletion luminescence
[8] = target: Calcium-dependent protein kinase 4 (Plasmodium falciparum (isolate 3D7)) (UniProt Q8IBS5); experiment: PfCDPK4 kinase inhibitors, biochemical, TCAMS library (AID 1159588; cut-off not given, nearly all actives have IC50 up to about 0.91 µM); conditions: recombinant PfCDPK4, Kinase-Glo ATP depletion luminescence
Sequence of Calcium-dependent protein kinase 4 (Plasmodium falciparum (isolate 3D7)) (Q8IBS5 whole entry, looked up): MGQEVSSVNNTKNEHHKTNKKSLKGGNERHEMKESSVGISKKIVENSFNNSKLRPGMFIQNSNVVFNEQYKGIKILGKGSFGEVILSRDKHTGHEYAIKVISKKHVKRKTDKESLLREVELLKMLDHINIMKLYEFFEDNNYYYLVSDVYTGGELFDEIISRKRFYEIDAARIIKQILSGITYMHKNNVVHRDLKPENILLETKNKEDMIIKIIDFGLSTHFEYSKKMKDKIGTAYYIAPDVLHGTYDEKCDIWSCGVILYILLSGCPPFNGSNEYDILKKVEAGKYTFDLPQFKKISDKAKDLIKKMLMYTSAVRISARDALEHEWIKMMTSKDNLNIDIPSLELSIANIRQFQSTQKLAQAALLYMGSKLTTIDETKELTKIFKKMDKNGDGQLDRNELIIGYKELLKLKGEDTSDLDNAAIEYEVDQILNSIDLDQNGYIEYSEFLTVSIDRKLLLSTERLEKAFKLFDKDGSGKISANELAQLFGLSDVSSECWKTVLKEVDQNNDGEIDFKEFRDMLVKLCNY

Sequence of Plasmodium falciparum protein kinase 6 (PK6, PF3D7_1337100) (Q8IDW1 1-305): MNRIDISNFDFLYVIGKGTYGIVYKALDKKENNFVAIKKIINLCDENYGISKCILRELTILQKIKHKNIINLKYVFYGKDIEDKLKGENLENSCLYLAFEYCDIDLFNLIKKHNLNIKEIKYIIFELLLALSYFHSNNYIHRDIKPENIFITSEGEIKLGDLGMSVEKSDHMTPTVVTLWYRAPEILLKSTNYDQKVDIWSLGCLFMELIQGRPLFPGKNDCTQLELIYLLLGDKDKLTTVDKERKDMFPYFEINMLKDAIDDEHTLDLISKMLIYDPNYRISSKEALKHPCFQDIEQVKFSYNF
Sequence of L-lactate dehydrogenase (Plasmodium falciparum (isolate CDC / Honduras)) (Q27743 whole entry, looked up): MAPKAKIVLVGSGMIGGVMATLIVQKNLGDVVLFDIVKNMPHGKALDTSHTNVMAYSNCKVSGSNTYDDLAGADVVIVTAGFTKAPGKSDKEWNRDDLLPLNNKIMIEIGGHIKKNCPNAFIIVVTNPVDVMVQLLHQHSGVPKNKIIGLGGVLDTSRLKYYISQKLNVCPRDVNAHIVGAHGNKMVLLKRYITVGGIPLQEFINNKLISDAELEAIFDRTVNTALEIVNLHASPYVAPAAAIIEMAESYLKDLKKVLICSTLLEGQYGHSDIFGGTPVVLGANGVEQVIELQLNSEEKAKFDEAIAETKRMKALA
Sequence of Protein kinase 7 (PK7), Plasmodium falciparum 3D7 (PF3D7_0213400) (Q7YTF7 1-343): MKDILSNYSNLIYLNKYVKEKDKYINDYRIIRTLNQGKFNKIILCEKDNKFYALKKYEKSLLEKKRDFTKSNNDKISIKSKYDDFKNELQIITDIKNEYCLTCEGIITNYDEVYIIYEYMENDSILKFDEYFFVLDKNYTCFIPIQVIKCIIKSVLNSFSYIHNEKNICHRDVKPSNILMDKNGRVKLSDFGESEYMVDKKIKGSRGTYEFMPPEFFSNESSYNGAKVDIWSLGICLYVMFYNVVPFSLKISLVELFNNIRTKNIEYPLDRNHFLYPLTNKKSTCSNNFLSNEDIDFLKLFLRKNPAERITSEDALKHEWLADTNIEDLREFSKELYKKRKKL
Sequence of Calcium-dependent protein kinase 1 (Plasmodium falciparum (isolate 3D7)) (P62344 whole entry, looked up): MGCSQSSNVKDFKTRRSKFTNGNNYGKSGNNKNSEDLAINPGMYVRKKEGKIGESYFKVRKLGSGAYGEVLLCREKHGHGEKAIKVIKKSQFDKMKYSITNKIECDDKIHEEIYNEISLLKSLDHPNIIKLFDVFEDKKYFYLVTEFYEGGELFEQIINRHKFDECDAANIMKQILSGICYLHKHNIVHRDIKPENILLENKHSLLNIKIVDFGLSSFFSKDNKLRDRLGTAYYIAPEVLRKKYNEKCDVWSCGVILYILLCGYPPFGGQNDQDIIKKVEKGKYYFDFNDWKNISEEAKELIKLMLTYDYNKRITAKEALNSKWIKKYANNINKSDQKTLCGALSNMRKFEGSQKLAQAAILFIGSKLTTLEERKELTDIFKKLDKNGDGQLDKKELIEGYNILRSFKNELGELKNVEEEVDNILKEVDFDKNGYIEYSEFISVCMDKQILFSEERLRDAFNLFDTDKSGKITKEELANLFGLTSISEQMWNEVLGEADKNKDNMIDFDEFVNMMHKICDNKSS

O=C(O[C@H]1CN[C@H](C#Cc2cc3c(Nc4ccc(OCc5cccc(F)c5)c(Cl)c4)ncnc3s2)C1)N1CCCC1
inactive: inhibition [2] 11% | inhibition [3] -7% | outcome [5] | outcome [6] | outcome [7] | outcome [8]
active: growth inhibition [1] 67% | growth inhibition [4] 99%

COc1ccc2ncc(F)c(CCN3CCC[C@H](CNCc4ccc5c(n4)NC(=O)CS5)C3)c2n1
inactive: growth inhibition [1] 34% | inhibition [2] 16% | inhibition [3] 3% | outcome [5] | outcome [6] | outcome [7] | outcome [8]
active: growth inhibition [4] 96%

CN1CCCN(Cc2ccc(-c3cccc(NC(=O)c4cccc(Cl)c4)c3)cc2)CC1
active: growth inhibition [4] 100%
inactive: growth inhibition [1] 32% | inhibition [2] 33% | inhibition [3] -3% | outcome [5] | outcome [6] | outcome [7] | outcome [8]

CC(=O)Oc1c(C2CCN(CCCCNC(=O)c3ccc(-c4ccc(C#N)cc4)cc3)CC2)ccc2c1CCCC2
active: growth inhibition [1] 52% | growth inhibition [4] 88%
inactive: inhibition [2] 21% | inhibition [3] 3% | outcome [5] | outcome [6] | outcome [7] | outcome [8]

COc1ccc(NC(=O)NC2CCN(CCCOc3cc(C)nc4ccccc34)CC2)cc1OC
active: growth inhibition [4] 97%
inactive: growth inhibition [1] 9% | inhibition [2] 3% | inhibition [3] 2% | outcome [5] | outcome [6] | outcome [7] | outcome [8]

CCCCOc1ccc(-n2c(Nc3ccccc3)nc3cc(S(N)(=O)=O)ccc32)cc1
active: growth inhibition [1] 72% | growth inhibition [4] 90%
inactive: inhibition [2] 0% | inhibition [3] -6% | outcome [5] | outcome [6] | outcome [7] | outcome [8]

CC1(C)C(=O)Nc2ccc3c(c21)CC1SC(=O)NN=C31 (stereo not given)
active: growth inhibition [1] 92% | growth inhibition [4] 96%
inactive: inhibition [2] 6% | inhibition [3] -1% | outcome [5] | outcome [6] | outcome [7] | outcome [8]

COc1cc2nc(NCCn3ccnc3C)nc(NCCc3ccccc3)c2cc1OC
active: growth inhibition [4] 99%
inactive: growth inhibition [1] 0% | inhibition [2] 21% | inhibition [3] -6% | outcome [5] | outcome [6] | outcome [7] | outcome [8]

CCc1cn2c3c(cc(C(=O)N[C@@H](Cc4ccccc4)[C@H](O)CNC(C)(C)c4cccc(OC)c4)cc13)N(C)S(=O)(=O)C2
inactive: inhibition [2] 27% | inhibition [3] -5% | outcome [5] | outcome [6] | outcome [7] | outcome [8]
active: growth inhibition [1] 99% | growth inhibition [4] 98%

Cc1cc(N[C@@H](Cc2ccccc2)C(=O)NCCc2ccccc2)nc(NCCc2ccccc2)n1
inactive: inhibition [2] -4% | inhibition [3] -2% | outcome [5] | outcome [6] | outcome [7] | outcome [8]
active: growth inhibition [1] 57% | growth inhibition [4] 100%

CC(=O)Nc1cccc(CNCc2ccc(-c3cnc(N4CCCC(c5ccccc5)C4)nc3)cc2)c1 (stereo not given)
inactive: growth inhibition [1] 22% | inhibition [2] 16% | inhibition [3] 3% | outcome [5] | outcome [6] | outcome [7] | outcome [8]
active: growth inhibition [4] 84%

CCCCCCCN1CC[C@@H](CCCc2ccnc3ccc(OC)cc23)[C@@H](CCN)C1
active: inhibition [2] 50% | growth inhibition [4] 102%
inactive: growth inhibition [1] 11% | inhibition [3] -5% | outcome [5] | outcome [6] | outcome [7] | outcome [8]

CN(C)c1ccc(CN2CCC(NC(=O)c3ccc(-c4cccc(Cl)c4)s3)CC2)cc1
active: inhibition [2] 65% | growth inhibition [4] 93%
inactive: growth inhibition [1] 44% | inhibition [3] -3% | outcome [5] | outcome [6] | outcome [7] | outcome [8]

N#Cc1ccc2c(c1)CCN(CCC1CCC(NC(=O)/C=C/c3c[nH]c4ccc(F)cc34)CC1)CC2 (stereo not given)
inactive: inhibition [2] 18% | inhibition [3] 4% | outcome [5] | outcome [6] | outcome [7] | outcome [8]
active: growth inhibition [1] 83% | growth inhibition [4] 101%

COC(=O)C(Cc1ccccc1)C(CSCc1ccc(OC)cc1)C(=O)N[C@@H](C(=O)OC(C)(C)C)c1ccc(C(C)(C)C)cc1 (stereo not given in full)
active: growth inhibition [4] 93%
inactive: growth inhibition [1] 44% | inhibition [2] -1% | inhibition [3] 2% | outcome [5] | outcome [6] | outcome [7] | outcome [8]

CSc1nc2cc3c(cc2n1C(=O)c1ccc(C)cc1)OCCO3
inactive: growth inhibition [1] -1% | inhibition [2] -6% | inhibition [3] -6% | outcome [5] | outcome [6] | outcome [7] | outcome [8]
active: growth inhibition [4] 99%

O=C(Nc1ccccc1F)NC1CCN(c2ccnc(Nc3ccc(F)cc3)n2)C1 (stereo not given)
inactive: inhibition [2] 0% | inhibition [3] -7% | outcome [5] | outcome [6] | outcome [7] | outcome [8]
active: growth inhibition [1] 74% | growth inhibition [4] 95%

COc1cccc(CNC[C@@H](O)[C@H](Cc2ccccc2)NC(=O)c2cc(NC(C)C)cc(N3CCCCS3(=O)=O)c2)c1
active: growth inhibition [1] 97% | growth inhibition [4] 89%
inactive: inhibition [2] 1% | inhibition [3] 1% | outcome [5] | outcome [6] | outcome [7] | outcome [8]

Cc1cccc2[nH]c(-c3ccc(-c4ccc(CNCCCN5CCCC5=O)cc4)s3)nc12
inactive: growth inhibition [1] 43% | inhibition [2] 17% | inhibition [3] 2% | outcome [5] | outcome [6] | outcome [7] | outcome [8]
active: growth inhibition [4] 101%

Cc1ccccc1OCCCN1CCN(CC(c2ccc(F)cc2)N2CCN(C(C)C)CC2)CC1 (stereo not given)
inactive: inhibition [2] 20% | inhibition [3] 2% | outcome [5] | outcome [6] | outcome [7] | outcome [8]
active: growth inhibition [1] 64% | growth inhibition [4] 99%

CN(CCCN)CCCNc1ccnc2cc(Cl)ccc12
active: growth inhibition [4] 101%
inactive: growth inhibition [1] -2% | inhibition [2] 1% | inhibition [3] -10% | outcome [5] | outcome [6] | outcome [7] | outcome [8]

Cc1cc(N2CCCC2)nc(Nc2ccc(NC(=O)C(C)Oc3ccccc3)cc2)n1 (stereo not given)
inactive: inhibition [2] 42% | inhibition [3] -1% | outcome [5] | outcome [6] | outcome [7] | outcome [8]
active: growth inhibition [1] 58% | growth inhibition [4] 101%

C=CCC1OC(=O)c2cc(OC)cc(OC)c21 (stereo not given)
inactive: inhibition [3] 2% | outcome [5] | outcome [6] | outcome [7] | outcome [8]
active: growth inhibition [1] 100% | inhibition [2] 100% | growth inhibition [4] 95%

COc1ccc(C2SCC(=O)N2CCc2ccc(OC)c(OC)c2)cc1 (stereo not given)
active: growth inhibition [4] 96%
inactive: growth inhibition [1] 2% | inhibition [2] 19% | inhibition [3] 1% | outcome [5] | outcome [6] | outcome [7] | outcome [8]

O=S(=O)(c1cc(Cl)sc1Cl)N(CCC(O)(C(F)(F)F)C(F)(F)F)Cc1cccc(O)c1
inactive: inhibition [2] -4% | inhibition [3] 5% | outcome [5] | outcome [6] | outcome [7] | outcome [8]
active: growth inhibition [1] 97% | growth inhibition [4] 98%

COc1ccc2nccc([C@@H](O)CN3CCC(c4cc(-c5ccc(Cl)cc5)n[nH]4)CC3)c2n1
active: growth inhibition [1] 56% | growth inhibition [4] 97%
inactive: inhibition [2] 43% | inhibition [3] 0% | outcome [5] | outcome [6] | outcome [7] | outcome [8]

C=Cc1ccccc1C1(O)CCN(CCCCNC(=O)c2ccc(-c3ccc(C#N)cc3)cc2)CC1
inactive: inhibition [2] 27% | inhibition [3] 0% | outcome [5] | outcome [6] | outcome [7] | outcome [8]
active: growth inhibition [1] 64% | growth inhibition [4] 88%

Cc1cccc(C)c1CNc1ccnc2ccccc12
active: inhibition [2] 59% | growth inhibition [4] 92%
inactive: growth inhibition [1] 10% | inhibition [3] -1% | outcome [5] | outcome [6] | outcome [7] | outcome [8]

Cc1ccc(O)cc1Nc1ccnc2cc(-c3csc(CN(C)CCN(C)C)n3)ccc12
inactive: inhibition [2] 3% | inhibition [3] 4% | outcome [5] | outcome [6] | outcome [7] | outcome [8]
active: growth inhibition [1] 80% | growth inhibition [4] 101%

Clc1ccc(Nc2nc3ccc(Cl)cc3nc2Nc2ccc(Cl)cc2)cc1
inactive: inhibition [3] 3% | outcome [5] | outcome [6] | outcome [7] | outcome [8]
active: growth inhibition [1] 99% | inhibition [2] 79% | growth inhibition [4] 99%

CC(=O)c1ccc(-c2ccc(C(=O)NCCCCN3CCC(c4ccc5c(c4OCC(N)=O)CCCC5)CC3)cc2)s1
inactive: growth inhibition [1] 4% | inhibition [2] 26% | inhibition [3] -4% | outcome [5] | outcome [6] | outcome [7] | outcome [8]
active: growth inhibition [4] 90%

CC(=O)Nc1ccc(CN(Cc2cccc(OC(C)(C)C)c2)Cc2ccc3c(c2)OCCO3)cc1
active: growth inhibition [1] 96% | growth inhibition [4] 95%
inactive: inhibition [2] -10% | inhibition [3] 8% | outcome [5] | outcome [6] | outcome [7] | outcome [8]

CN(C)CCN(C)Cc1ccc(-c2cccc(NC(=O)c3cccc(C#N)c3)c2)cc1
active: growth inhibition [4] 94%
inactive: growth inhibition [1] 11% | inhibition [2] 23% | inhibition [3] -4% | outcome [5] | outcome [6] | outcome [7] | outcome [8]

CCNc1cc(C(=O)N[C@@H](Cc2ccccc2)[C@H](O)CN[C@H](C)C(C)(C)C)cc(N2CCCCS2(=O)=O)c1
inactive: growth inhibition [1] 41% | inhibition [2] 4% | inhibition [3] -2% | outcome [5] | outcome [6] | outcome [7] | outcome [8]
active: growth inhibition [4] 95%

O=C(CCCCCNC(=O)c1ccc(O)c(-c2ccc(Cl)c(Cl)c2)c1)NCCN1CCCC1
inactive: growth inhibition [1] 2% | inhibition [2] -6% | inhibition [3] -2% | outcome [5] | outcome [6] | outcome [7] | outcome [8]
active: growth inhibition [4] 90%

CCCC1(NC[C@@H](O)[C@H](Cc2ccccc2)NC(=O)c2cc(NCC)cc(N3CCCCS3(=O)=O)c2)CCCC1
active: growth inhibition [1] 97% | growth inhibition [4] 101%
inactive: inhibition [2] -1% | inhibition [3] -5% | outcome [5] | outcome [6] | outcome [7] | outcome [8]

Cc1nc(NCCCn2ccnc2)cc(-c2cncc(-c3ccc(OC(F)(F)F)cc3)c2)n1
active: growth inhibition [4] 99%
inactive: growth inhibition [1] 11% | inhibition [2] 2% | inhibition [3] 2% | outcome [5] | outcome [6] | outcome [7] | outcome [8]

COc1ccc(Cc2c(N)nc3nc(N)nc(N)c3c2C)cc1
inactive: growth inhibition [1] 3% | inhibition [3] -8% | outcome [5] | outcome [6] | outcome [7] | outcome [8]
active: inhibition [2] 64% | growth inhibition [4] 94%

COc1cc(NC(=O)c2cccs2)c(OC)cc1NC(=O)Nc1cccc(Cl)c1
inactive: growth inhibition [1] 10% | inhibition [2] 5% | inhibition [3] -3% | outcome [5] | outcome [6] | outcome [7] | outcome [8]
active: growth inhibition [4] 83%

COc1cccc(-c2csc(C(=O)NCC3CCN(Cc4ccc(C(C)C)cc4)C3)c2)c1 (stereo not given)
active: growth inhibition [4] 86%
inactive: growth inhibition [1] 9% | inhibition [2] 35% | inhibition [3] 0% | outcome [5] | outcome [6] | outcome [7] | outcome [8]
